# PI5P4K alpha inh = inhibitors of human PI5P4K alpha; PI5P4Kalpha enzyme, ADP-Glo luminescence, 60 min; active compounds read low; max response, %; 330,000 compounds, 1.2% hits; AID 652105; active means max response of -50% or lower; inconclusive means between -30% and -50%; inactive means -30% or higher; further: value at the top dose of about 77 µM; on the % scale 0 is the no-effect control and ±100 the full control effect
#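 Quantitative HTS of the MLSMR library against PI5P4Kalpha with substrate. ATP added last at 5 microM final; room temperature, 60 minutes. Remaining ATP depleted, ADP converted and read as luminescence.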
# JMJD2A Tudor = inhibitors of human JMJD2A Tudor domain. O75164. AlphaScreen JMJD2A-Tudor / H3K4me3 peptide binding. Potency, µM (titrated, usually from 114 µM), for inactives: at the top dose activity change, negative = inhibition, most hits filed as inhibitors. 390,000 compounds, 4.4% hits. AID 504339; further: potency means the concentration at half of the fitted maximal effect; on the % scale 0 is the no-effect control and ±100 the full control effect; nearly all actives have a fitted effect of over 50% in size
# Target sequence (O75164 whole entry, looked up, the tested form may be a part): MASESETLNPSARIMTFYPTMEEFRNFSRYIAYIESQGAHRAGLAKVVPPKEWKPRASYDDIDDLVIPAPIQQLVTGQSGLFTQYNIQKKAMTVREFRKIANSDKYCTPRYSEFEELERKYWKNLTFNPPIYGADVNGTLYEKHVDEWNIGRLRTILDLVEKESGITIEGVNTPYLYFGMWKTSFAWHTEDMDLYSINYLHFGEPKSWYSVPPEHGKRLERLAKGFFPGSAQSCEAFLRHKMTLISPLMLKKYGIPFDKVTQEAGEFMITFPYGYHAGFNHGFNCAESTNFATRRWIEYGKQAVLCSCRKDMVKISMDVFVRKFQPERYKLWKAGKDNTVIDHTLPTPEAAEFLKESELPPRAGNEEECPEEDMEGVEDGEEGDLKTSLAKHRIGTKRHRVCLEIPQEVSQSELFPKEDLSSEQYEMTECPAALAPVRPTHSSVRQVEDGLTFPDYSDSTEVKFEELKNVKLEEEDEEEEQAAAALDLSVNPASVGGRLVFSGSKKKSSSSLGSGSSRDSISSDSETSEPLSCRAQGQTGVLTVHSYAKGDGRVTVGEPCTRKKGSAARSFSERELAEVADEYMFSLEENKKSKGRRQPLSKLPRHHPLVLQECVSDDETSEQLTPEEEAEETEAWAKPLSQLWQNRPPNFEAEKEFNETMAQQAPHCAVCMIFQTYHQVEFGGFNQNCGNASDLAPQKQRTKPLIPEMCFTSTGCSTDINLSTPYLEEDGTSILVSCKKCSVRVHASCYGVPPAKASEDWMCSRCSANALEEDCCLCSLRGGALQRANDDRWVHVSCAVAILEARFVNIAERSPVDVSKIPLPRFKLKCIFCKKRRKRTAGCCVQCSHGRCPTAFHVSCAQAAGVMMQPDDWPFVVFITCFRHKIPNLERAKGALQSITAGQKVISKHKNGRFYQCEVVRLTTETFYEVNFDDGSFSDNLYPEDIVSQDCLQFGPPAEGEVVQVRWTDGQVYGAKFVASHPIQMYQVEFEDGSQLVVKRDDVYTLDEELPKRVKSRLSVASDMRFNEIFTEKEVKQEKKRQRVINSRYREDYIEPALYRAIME
# BAZ2B inh = BAZ2B (human) inhibition. Q9UIF8. AlphaScreen BAZ2B-H3K14Ac peptide displacement. Potency, µM (doses to about 114 µM), for the others: top-dose activity change, negative = inhibition, most hits filed as inhibitors. 360,000 compounds, 4.4% hits; further: potency means the concentration at half of the fitted maximal effect; on the % scale 0 is the no-effect control and ±100 the full control effect; nearly all actives have a fitted effect of over 60% in size
#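 AlphaScreen luminescence quantifies BAZ2B engagement of H3K14Ac peptide; the protein and biotinylated peptide are both at 50 nM final, buffer PBS pH 7.4 with 0.01% Tween-20, all steps at room temperature.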
# G9a block = blocks human histone lysine methyltransferase G9a; G9a H3K9 monomethylation, AlphaScreen, 2 h; Potency, µM (series often up to 102 µM), inactives show at the top dose activity, negative = inhibition, actives largely listed as inhibitors; 350,000 compounds, 8.8% hits; AID 504332; further: potency means the concentration at half of the fitted maximal effect; on the % scale 0 is the no-effect control and ±100 the full control effect; nearly all actives have a fitted effect of over 75% in size
#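 Methyltransferase reactions run at room temperature for 2 h (20 nM enzyme, 500 nM biotin-H3K9 peptide, 20 uM SAM) after a 15 min compound preincubation; product detected by AlphaScreen beads and anti-H3K9me1 antibody.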
# HP1b binding inh = inhibitors of HP1-beta chromodomain binding to methylated histone tails; P83916; 390,000 compounds, 0.56% hits; Potency, µM (doses to about 114 µM), for the others: at the highest dose activity change, negative = inhibition, most hits filed as inhibitors; AlphaScreen HP1-beta / biotin-H3K9me3 peptide binding; further: potency means the concentration at half of the fitted maximal effect; nearly all actives have a fitted effect of over 70% in size
#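 Compound inhibition of the preformed complex between 50 nM HP1-beta and 50 nM biotinylated H3K9me3 peptide was read by AlphaScreen. Buffer was PBS pH 7.4 with 0.01% Tween-20. Incubations ran 30 min at room temperature, with 10 ug/mL donor/acceptor beads.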
# L3MBTL1 block = inhibitors of human L3MBTL1. Q9Y468. Potency, µM (top dose mostly 57.1 µM), for the others: at the top dose activity, negative = inhibition, actives largely listed as inhibitors. 230,000 compounds, 0.66% hits. AID 485360. AlphaScreen L3MBTL1–H3K9me1 peptide binding; further: potency means the concentration at half of the fitted maximal effect; on the % scale 0 is the no-effect control and ±100 the full control effect; nearly all actives have a fitted effect of over 60% in size
#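 First, the protein-peptide complex forms for 30 min at room temperature (L3MBTL1 50 nM, biotinylated H3K9me1 peptide 75 nM). Next, compounds are pin-transferred and incubated 30 min. Finally, AlphaScreen beads are added and read after 30 min.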
# * marks the source's active call; other numbers are inactive results; ? = inconclusive; / = no result shown; [ ] = remark or other dose. Most compounds without a hit are left out; they make up all but 11% or so of the library. Unless noted, the call rests on the fitted dose curve; in most records, active means well fitted inhibition curve with a large enough effect; inconclusive means small, poorly fitted or top-dose-only effect; inactive means no such curve, though single readings can be large or run the other way.
SMILES,PI5P4K alpha inh,JMJD2A Tudor,BAZ2B inh,G9a block,HP1b binding inh,L3MBTL1 block
C=CCNc1nc(C(=O)OCC(=O)c2ccc(C)c([N+](=O)[O-])c2)cs1,?,-24%,50µM*,13%,-13%,/
COCCOC(=O)c1c(-c2ccccc2)c(-c2ccccc2)nn(C)c1=O,/,-8%,-1%,?,15%,/
COc1ccc(CNCc2ccc3c(c2)OCO3)c(OC)c1OC,-1,0.79µM*,-31%,45µM*,?,-2%
CCOc1ccc(C2C(C(=O)Nc3ccccc3)=C(C)Nc3nc(-c4ccccc4)nn32)cc1OC (stereo unspecified),/,-18%,3%,19%[59 µM],15%,/
COc1ccccc1CNC(=O)C1CCCN(C(=O)c2cnn(-c3ccc(F)cc3)c2-n2cccc2)C1 (stereo unspecified),/,2%,-17%,?,44%,/
COC(=O)[C@@]1(Cc2ccc(OC)cc2)[C@H]2c3cc(C(=O)N(C)C)n(CCc4ccc(OC)c(Br)c4)c3C[C@H]2CN1C(=O)c1ccccc1,/,/,?,40µM*,/,?
O=C(Cc1cccc2ccccc12)N/N=C/c1ccc(OC(=O)/C=C/c2ccco2)cc1,?,-18%,-35%,13%[59 µM],10%,25µM*
O=c1c2c(-c3ccc(Cl)cc3)ccnc2[nH]n1-c1ccccc1,/,-17%,-11%,7%[59 µM],13%,/
CN(C)c1cc[n+](CC(=O)Nc2ccc(OC(F)F)cc2)cc1,-7,?,50µM*,/,-5%,11%
COc1ccccc1C(=O)N/C(=C/c1ccco1)C(=O)Nc1cccc(C(=O)O)c1,?,79µM*,?,?,4%,/
C=C(Cl)COc1cc(C)cc2oc(=O)cc(CC)c12,5,4%,-3%,1%,44%,/
Cc1nnsc1C(=O)NNS(=O)(=O)c1cc(C(F)(F)F)cc(C(F)(F)F)c1,6,2%,-24%,4%,39%,1%
COc1cc(OC)c2c(C)c(CC(=O)NCCc3ccccc3OC)c(=O)oc2c1,/,-17%,-5%,2%[59 µM],3%,/
COc1cccc(C2/C(=C(\O)c3ccc4c(c3)OCCO4)C(=O)C(=O)N2CCN(C)C)c1 (stereo unspecified),0,1%[11.4 µM],-31%,?,54%,7%
CCOC(=O)c1c(NC(=O)COC)sc2c1CCCC2,/,-16%,8%,6%[12.7 µM],27%,6%[11.4 µM]
Cc1nc(SCc2ccc(O)c([N+](=O)[O-])c2)n[nH]1,-6,?,-4%,6.3µM*,11%[57 µM],7%
CC(=O)N1CC(O)CC1C(=O)O (stereo unspecified),/,/,/,-3%[12.7 µM],/,/
Cc1ccc(-c2n[nH]c(=S)c3ccccc23)cc1,-5,-4%,3%,32µM*,57%,-10%
Cn1c(=S)c2[nH]c(SCCN)nc2n(C)c1=O,-17,1.1µM*,/,/,-14%,/
Cc1ccc(S(=O)(=O)NCCc2sc3nc(-c4ccccc4)nn3c2C)cc1C,/,-2%,0%,12%[59 µM],23%,/
COc1ccc([N+](=O)[O-])c(S(=O)(=O)c2ccccc2)n1,-16,-26%,-18%,11µM*,40%,0%
COc1cccc(C(=O)NC(=S)Nc2ccccc2N2CCCCC2)c1,29,?,?,-4%,-12%,/
Cc1ccc(N2CC(C(=O)Nc3nnc(SCc4ccccn4)s3)CC2=O)cc1 (stereo unspecified),-17,-13%,-4%,45µM*,30%,/
C=C(C)CSc1nc2nc(C)c(Br)cc2[nH]1,/,/,1%,7.1µM*,/,/
CC1CCN(CCC(=O)Nc2nccs2)CC1,5,-11%,0%,19%,38%,/
SMILES,PI5P4K alpha inh,JMJD2A Tudor,BAZ2B inh,G9a block,HP1b binding inh,L3MBTL1 block
O=C1NN(c2ccc(Cl)c(Cl)c2)C(=O)/C1=C/c1cccc(OC(=O)c2cccs2)c1,/,/,50µM*,?,/,/
CNC(=S)N1N=C(c2ccc(C)cc2)CC1c1ccc(N(C)C)cc1 (stereo unspecified),3,32µM*,10µM*,14µM*,50µM*,?
Cc1ccccc1C1CC(=O)Oc2cc(C)c(Cl)c(C)c21 (stereo unspecified),/,/,/,25%,/,/
CCCN1C(=O)c2[nH]nc(-c3ccccc3O)c2C1c1ccc(OCc2ccccc2)c(OCC)c1 (stereo unspecified),/,-3%,-14%,18%[59 µM],63%,/
Cc1nc(C)c(C(=O)C2=C(O)C(=O)N(CCN3CCOCC3)C2c2cccs2)s1 (stereo unspecified),-21,?,-32%,?,35%,-1%
Cc1ccc(C(=O)N/C(=C/c2ccccc2F)C(=O)NCCCn2ccnc2)cc1,-2,-14%,-33%,9%,5%,/
S=C(NN=C(C1CC1)C1CC1)Nc1ccccc1,-13,50µM*,-6%,5.6µM*,-10%,-4%
O=C(CSc1nnc(-c2ccccn2)n1Cc1ccco1)c1ccc(-c2ccccc2)cc1,/,-31%,-4%,45µM*,5%,-4%
O=C(CCc1nc(-c2ccccc2F)no1)Nc1cccc(C(F)(F)F)c1,/,-1%,-3%,10%[59 µM],51%,/
O=[N+]([O-])c1ccccc1/C=C/C=N/n1c(-c2ccccc2)n[nH]c1=S,0,56µM*,?,3.2µM*,?,-1%
N#CC1=C2SCC(O)(c3ccccc3)N2C(=O)CC1c1ccccc1 (stereo unspecified),-7,-33%,?,40µM*,12%,-9%
Cc1ccc(S(=O)(=O)N2CCCCC2C(=O)Nc2nncs2)cc1 (stereo unspecified),-9,-10%,0%,40µM*,32%,1%
CCCCN=C1NN=C(c2cccc([N+](=O)[O-])c2)CS1,0,-31%,?,11µM*,-2%,-21%
CCN1CCOC(CC(=O)Nc2cccc([N+](=O)[O-])c2)C1=O (stereo unspecified),-3,-2%,-29%,7.9µM*,16%,0%
Cc1cccc(OCC(=O)Nc2ncn[nH]2)c1C,-6,-26%,50µM*,-48%[59 µM],32%,/
COc1cc(NC(=O)Cn2nc(C(F)(F)F)c3c2CCC3)cc(OC)c1OC,/,-8%,-1%,-50%[59 µM],31%,/
Nc1ccccc1S(=O)(=O)Nc1cccc2cccnc12,/,56µM*,/,/,/,/
O=C(Oc1cccc2cccnc12)c1ccc(Br)o1,-11,-23%,50µM*,?,29%,-8%
Cc1ccccc1C1=Nn2c(nnc2-c2ccco2)SC1,0,-25%,-24%,28µM*,30%,5%

# Screening results: PubChem, National Center for Advancing Translational Sciences (NCATS)
